mHTT CaM bind – mutant huntingtin-calmodulin interaction inhibitors – biochemical, AlphaScreen, primary screen | inhibition, % at 15 µM | hit rate 3.6% among 190,000 | P42858 | AID 1671202, 2021 | AlphaScreen His-mHTT/GST-CaM binding, luminescence
Pf apPOL block – Pf-apPOL inhibitors, biochemical, fluorescence. Recombinant Pf-apPOL, molecular beacon fluorescence, 1.5 h. inhibition, % at 10 µM. hit rate 0.25% among 210,000. AID 1794808, 2022
Of the large screens only hits and unclear results are named; the others gave an inactive call. This excerpt belongs to a sample that is enriched for hits. Rule as the data show it: active = inhibition above about 50%; inactive = the rest.

COc1ccc([C@H]2C[C@@H](O)[C@H](n3cc(COC(=O)c4ccccc4)nn3)CN2Cc2cccs2)cc1	none
O=C(c1ccccc1)N1CCCC2(CC(c3cccc(Cl)c3)=CO2)C1 (stereo unspecified)	mHTT CaM bind 96
Clc1ccccc1CSc1nccc(-c2ccco2)n1	none (no result: mHTT CaM bind)
[N-]=[N+]=N[C@@H](CCN1CC[C@H](OCc2ccccc2)CCC1=O)c1ccccc1	mHTT CaM bind 51
CC1CCN(C(=O)COc2ccc(C(C)C)cc2)CC1	none
C=CCn1c(=O)[nH]c2sc3c(c2c1=O)CC(C)(C)OC3	none
Cc1cccn2c(=O)c(C=O)c(N3CCCC3)nc12	none
COc1ccc(C(=O)C=Cc2ccc(OC)c(OC)c2)c(OC)c1	none
CC1=C(C(=O)Nc2cccc(C(F)(F)F)c2)C(c2cccc([N+](=O)[O-])c2)C2=C(CCCC2=O)N1 (stereo unspecified)	mHTT CaM bind 52
CCN1c2cc(C)ccc2-n2cccc2C12CCN(C(=O)NCC(=O)OC)CC2	mHTT CaM bind 76
CC(Oc1ccc(Cl)cc1Cl)C(=O)N1CCCC1 (stereo unspecified)	none
Cc1ccc(-c2csc(Nc3ccc(O)cc3)n2)cc1C	mHTT CaM bind 86
CC(=O)N(c1ccc2oc3c(c2c1)CCCC3)S(=O)(=O)c1cccc([N+](=O)[O-])c1	none
O=C(c1ccncc1)N(c1ccc2oc3c(c2c1)CCCC3)S(=O)(=O)c1ccc(F)cc1	mHTT CaM bind 58
CCOCC(=O)N1CCc2nc(-c3ccc(Cl)cc3)ncc2C1	none
COc1ccc(Cl)cc1NC(=O)C1CCc2nc(N3CCN(C(C)=O)CC3)sc2C1 (stereo unspecified)	none
O=C(Cc1ccc2c(c1)OCO2)N1CCCc2ccccc21	none
Cc1c(C(=O)Nc2ccc(Br)cn2)cccc1[N+](=O)[O-]	none
O=C(C1CCCCC1)N1C[C@@H](n2cc(-c3ccc(F)cc3)nn2)[C@H](O)C[C@@H]1c1ccccc1	none
CS(=O)(=O)Nc1ccc2c(c1)N(C(=O)c1ccccc1)CCC2	none
COC(=O)Oc1cc2oc(=O)sc2cc1Cl	none
COc1ccc(NC(=O)c2c(NCc3ccccn3)sc3c2CCCC3)c(OC)c1	mHTT CaM bind 53
CC(=O)N1c2c(cc(Br)cc2S(=O)(=O)Nc2ccc(C(F)(F)F)cc2)CC1C (stereo unspecified)	mHTT CaM bind 91
Cn1c(N2CCCC(C(=O)NC3CC3)C2)cc(=O)n(C)c1=O (stereo unspecified)	none
CC(C)CNc1cc(C(C)C)c(C#N)c2nc3ccccc3n12	none
Cc1ccc(C(=O)N2CCC(CCNS(=O)(=O)c3ccccc3C)CC2)cc1	none
CCCn1c(C(=O)N(C)Cc2ccccc2)cc2sc(Br)cc21	none
CCCc1c(C)nc2c(C(=O)NCc3ccc(C)cc3)c[nH]n2c1=O	none
NS(=O)(=O)c1ccc(NS(=O)(=O)c2ccc(NC(=S)Nc3ccccc3)cc2)cc1	none (no result: Pf apPOL block)
COC(=O)Oc1c(Cl)cc2oc(=O)sc2c1Br	mHTT CaM bind 93
COc1ccccc1CC(=O)N1CCN(c2ccc(-c3ccccn3)nn2)CC1	mHTT CaM bind 100.2
COc1ccccc1-n1cnc2cc(NCc3ccc(Cl)cc3)ccc21	mHTT CaM bind 80
O=C1C(=CC=Cc2ccco2)SC(=S)N1C1CCCCC1	mHTT CaM bind 78
O=C(NCCc1c[nH]c2ccccc12)C1CCN(c2ccncc2)CC1	none
CC(=O)c1c(-c2ccccc2)c2cc(Br)ccc2[nH]c1=O	mHTT CaM bind 58
Cc1cccc(NC(=O)N2CCCC(C)(C(=O)NCc3ccccc3C)C2)c1 (stereo unspecified)	none
O=C(c1ccco1)N1CCCC2(CC(c3cccc(Cl)c3)=CO2)C1 (stereo unspecified)	mHTT CaM bind 90
O=C1Nc2ccccc2Oc2cc([N+](=O)[O-])cc(Oc3ccc(Br)cc3)c21	none
COc1cccc(OCc2cc(C3Nc4ccccc4C(=O)N3Cc3ccco3)ccc2OC)c1 (stereo unspecified)	none
Brc1ccc2[nH]c3nc4ccccc4nc3c2c1	none
O=C(O)/C=C/c1cccc(N=Cc2ccc(N3CCOCC3)cc2)c1	none
Cc1cccc(C2=NC3(CCN(CC(=O)Nc4ccc(F)cc4)CC3)NC2=O)c1	mHTT CaM bind 68.7
O=C(NCCc1cccs1)c1cccc(N2CCNC(c3ccccc3)C2)n1 (stereo unspecified)	mHTT CaM bind 87
CCOc1ccccc1C1CC(c2ccccc2)Nc2ncnn21 (stereo unspecified)	none
COC(=O)c1cnc2nc(C)ccc2c1Nc1ccc(Br)cc1	mHTT CaM bind 58
C=CCn1c(=N)c(C(=O)NCC2CCCO2)cc2c(=O)n3ccccc3nc21 (stereo unspecified)	none
CCn1c(=O)c(N2CCN(S(=O)(=O)c3ccc(Cl)c(C)c3)CC2)nc2ccncc21	none
CC(C)CNC(=O)C1CN(C(=O)c2cccs2)CC12CCCCC2 (stereo unspecified)	none
COc1ccc(-c2n[nH]c3c2C(c2ccc(OC)c(OC)c2)N(c2ccccc2)C3=O)cc1 (stereo unspecified)	none
O=C(Cn1[nH]c2c(cnc3ccc(F)cc32)c1=O)Nc1ccc(F)cc1	none
O=C1c2ccccc2C(=O)c2c1cc(S(=O)(=O)O)c(O)c2O	mHTT CaM bind 52 (no result: Pf apPOL block)
COc1ccc(N2CCN(CC(O)COc3c(C)cccc3C)CC2)cc1 (stereo unspecified)	none
Cc1cccc(NC(=O)CN2CCC3(CC2)N=C(c2ccc(F)cc2)C(=O)N3)c1	none
COc1ccc(N=Cc2cc(Br)cc(Cl)c2O)cc1	none
CCCCCCCCCn1cc[n+](CCCCCCCCC)c1C	mHTT CaM bind 100.1 (no result: Pf apPOL block)
Cc1cccc(Nc2nc(-c3ccc(C)c(C)c3)cs2)c1	mHTT CaM bind 55
Fc1ccc(Br)cc1C1CC(c2ccc(Br)cc2)Nc2nnnn21 (stereo unspecified)	none
COc1ccc(CN2COc3ccc4c(c3C2)OC(=Cc2cccnc2)C4=O)cc1	none
Cc1ccccc1NCC(O)Cn1c(C)c(C)c2ccccc21 (stereo unspecified)	mHTT CaM bind 96.0
CCOc1ccc(C2NC(=O)c3c(sc4c3CCN(C)C4)N2)c(O)c1 (stereo unspecified)	none
COc1ccc(OC)c(C2C3=C(CC(C)(C)CC3=O)Nc3ccc4ncccc4c32)c1 (stereo unspecified)	mHTT CaM bind 52
O=C(Nc1ccc(Cl)c(-c2nc3ccccc3[nH]2)c1)c1ccc(Br)o1	none
O=C(c1ccc(F)cc1F)N1CCN(c2ccc(-c3cccnc3)nn2)CC1	none
Clc1ccccc1-c1cc2ccccc2[nH]1	none (no result: mHTT CaM bind)
CC(C(=O)Nc1ccccn1)N1C(=O)C2C3C=CC(C3)C2C1=O (stereo unspecified)	none
COCCCNC(=O)N1CCCCCC1c1ccc(Cl)cc1 (stereo unspecified)	Pf apPOL block 72.2
O=C(Cc1csc(NC(=O)c2ccco2)n1)NCc1cccs1	none
COc1cc(/C=C2/SC(=N)NC2=O)ccc1OCc1ccc(C)cc1	mHTT CaM bind 59
COc1ccc2[nH]cc(CCNC(=O)CC3CCN(C(=O)C4CCCCC4)CC3)c2c1	none
CC(=O)Nc1ccccc1/C=C/c1ccc2cccc(O)c2n1	none
CC1CCCN(S(=O)(=O)c2ccc3[nH]c4c(c3c2)CCCC4)C1 (stereo unspecified)	mHTT CaM bind 63
COc1cc(/C=C2\SC(=Nc3ccccc3)NC2=O)cc(I)c1O	mHTT CaM bind 68
Cc1ccnc(NS(=O)(=O)c2ccc(NC(=O)c3ccc4ncsc4c3)cc2)n1	none
